Test systems include HCT-15 colon; SNB-75 CNS; SNB-19 CNS; U251 CNS; PC-3 prostate; SK-MEL-5 melanoma; UACC-62 melanoma; LOX IMVI melanoma; SK-MEL-28 melanoma; SK-MEL-2 melanoma; EKVX NSCLC; SN12C renal; UO-31 renal; TK-10 renal; ACHN renal; CAKI-1 renal; A498 renal; CCRF-CEM leukemia; MOLT-4 leukemia.
Holding throughout (assay): NCI-60 one-dose screen, 48 h (100 = growth as untreated, 0 = no growth, -100 = all killed)
Holding throughout (conditions): 10 µM unless noted

The panel holds about 83,000 compounds, 20% with a hit somewhere; the sample as a whole holds those more often.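 Treatment: one concentration, 48 hours, 96-well format. Scoring: percent growth, with anything below 10 considered active.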 Values without a mark were called inactive. Activity calls are given as the source filed them.

Take `CC1=C(C)C(=O)C(Nc2cccc(C)c2)=C(Br)C1=O`: the growth with HCT-15 colon is 98.4%; in the assay on SNB-75 CNS it was 67.7%; with SNB-19 CNS, 101%; with U251 CNS, 101%; with PC-3 prostate, 78.5%; in the assay with SK-MEL-5 melanoma, 90.5%. For the same compound, the growth with UACC-62 melanoma was 94.4%; in the assay on LOX IMVI melanoma, 58.1%; in the assay on SK-MEL-28 melanoma, 115%; in the assay on SK-MEL-2 melanoma, 117%; with EKVX NSCLC, 68.7%; in the assay on SN12C renal it was 96.9%. Further, the growth in the assay on UO-31 renal is 80.2%; with TK-10 renal it was 152%; in the assay with ACHN renal it was 95.7%; in the assay on CAKI-1 renal, 99.3%; with A498 renal, 95.5%; with CCRF-CEM leukemia it was 16.5%. Further, the growth in the assay with MOLT-4 leukemia was -29.9% (active).

Turning to `CCOC(=O)c1cccc(NC2=C(Cl)C(=O)C(C)=C(C)C2=O)c1`, the growth is 99.3% in the assay with HCT-15 colon; 104% in the assay on SNB-75 CNS; 96.5% with SNB-19 CNS; 90.9% with U251 CNS; 85.6% in the assay on PC-3 prostate; 100% with SK-MEL-5 melanoma. The growth is 94.7% in the assay on UACC-62 melanoma; 91.9% in the assay with LOX IMVI melanoma; 110% in the assay on SK-MEL-28 melanoma; 104% in the assay on SK-MEL-2 melanoma; 74.4% in the assay with EKVX NSCLC; 94.8% in the assay with SN12C renal. Besides, the growth is 96.7% in the assay on UO-31 renal; 129% with TK-10 renal; 106% in the assay with ACHN renal; 89.4% in the assay with CAKI-1 renal; 89.1% in the assay on A498 renal; 13.9% in the assay with CCRF-CEM leukemia. Besides, the growth in the assay with MOLT-4 leukemia is 5.67% (active).

Take `Cn1c(SCC(=O)c2ccc(F)cc2)nc2ccccc2c1=O`: the growth with HCT-15 colon was 104%; in the assay with SNB-75 CNS it was 91.1%; in the assay with SNB-19 CNS, 96.9%; with U251 CNS, 95.3%; in the assay with PC-3 prostate, 94.8%; in the assay with SK-MEL-5 melanoma it was 91.6%. The growth was 82.2% in the assay on UACC-62 melanoma; 96.3% with LOX IMVI melanoma; 105% with SK-MEL-28 melanoma; 105% with SK-MEL-2 melanoma; 79.6% in the assay on EKVX NSCLC; 91.4% with SN12C renal. The growth was 74.2% with UO-31 renal; 120% with TK-10 renal; 96.4% in the assay with ACHN renal; 87.7% with CAKI-1 renal; 99.5% with A498 renal; 90.3% in the assay on CCRF-CEM leukemia. Also, the growth in the assay with MOLT-4 leukemia is 95.8%.

For the compound `C=CCSC1=NC2C(N(CC)C(=O)N2CC)N1/N=C/C=C/c1ccccc1OC` (centres undefined), the growth was 50.8% in the assay with HCT-15 colon; 70.7% with SNB-75 CNS; 79.9% in the assay with SNB-19 CNS; 74.2% in the assay on U251 CNS; 62.4% in the assay on PC-3 prostate; 54.6% in the assay on UACC-62 melanoma. The growth in the assay on LOX IMVI melanoma is 68.9%; in the assay with SK-MEL-28 melanoma, 84.3%; in the assay on SK-MEL-2 melanoma, 98.7%; in the assay with EKVX NSCLC, 83.7%; in the assay on SN12C renal it was 97.5%; with UO-31 renal, 68.3%. The growth with TK-10 renal was 122%; in the assay with ACHN renal it was 74.7%; in the assay with CAKI-1 renal, 49.5%; with A498 renal it was 55.1%; in the assay with CCRF-CEM leukemia, 63.5%; with MOLT-4 leukemia, 70.6%.

With `Cc1ccc(C)c(NC2=C(Cl)C(=O)c3nc(C)ccc3C2=O)c1`, the growth with HCT-15 colon was -60.9% (active); in the assay with SNB-75 CNS, 63.2%; with SNB-19 CNS, 17.1%; in the assay on U251 CNS it was 1.85% (active); with PC-3 prostate, 9.58% (active); with SK-MEL-5 melanoma, -96.8% (active). Moreover, the growth in the assay with UACC-62 melanoma is -35.2% (active); in the assay on LOX IMVI melanoma it was -69.5% (active); in the assay on SK-MEL-28 melanoma, -11.6% (active); in the assay on SK-MEL-2 melanoma it was -36.2% (active); in the assay on EKVX NSCLC, 1.21% (active); in the assay on SN12C renal it was -81.7% (active). For the same compound, the growth in the assay with UO-31 renal was -81.4% (active); in the assay on TK-10 renal, 147%; with ACHN renal, -96.3% (active); in the assay with CAKI-1 renal it was 57%; with A498 renal, 83.8%; in the assay on MOLT-4 leukemia it was -11% (active).

As to `O=C(CCCCCCNC(=O)C(O)(O)C(F)(F)F)Nc1ccc(Br)cc1`, the growth is 20.8% in the assay with HCT-15 colon; 33.9% with SNB-75 CNS; 14.7% in the assay with SNB-19 CNS; -21.3% (active) in the assay on U251 CNS; 31.6% with PC-3 prostate; -68.3% (active) with SK-MEL-5 melanoma. For the same compound, the growth in the assay on UACC-62 melanoma was -50% (active); with LOX IMVI melanoma, -75.2% (active); in the assay on SK-MEL-28 melanoma, 9.41% (active); in the assay on SK-MEL-2 melanoma it was -24.7% (active); with EKVX NSCLC, 33.3%; with SN12C renal it was 20.1%. The growth in the assay on UO-31 renal is -2.06% (active); in the assay with TK-10 renal it was -2.6% (active); in the assay on ACHN renal, -15.8% (active); with CAKI-1 renal it was -13.9% (active); with A498 renal it was -13.9% (active); in the assay with CCRF-CEM leukemia it was 23.9%. In the assay on MOLT-4 leukemia, the growth is 13.2%.

As for `O=C(CSc1nc2ccccc2c(=O)n1-c1ccc(Cl)cc1)N/N=C/c1ccc(Oc2ccc(Cl)cc2)cc1`, the growth in the assay on HCT-15 colon is 10.4%; in the assay on SNB-75 CNS it was 57.9%; with SNB-19 CNS, 28.5%; with U251 CNS, -20.5% (active); in the assay with PC-3 prostate it was 0.803% (active); in the assay on SK-MEL-5 melanoma, 10.9%. Besides, the growth in the assay on UACC-62 melanoma is 0.427% (active); in the assay with LOX IMVI melanoma, -56.3% (active); in the assay with SK-MEL-28 melanoma it was 3.17% (active); in the assay with SK-MEL-2 melanoma, 54.3%; in the assay on EKVX NSCLC it was 40.8%; with SN12C renal, 45.3%. Further, the growth was 93.1% in the assay with UO-31 renal; 39.7% in the assay on TK-10 renal; 63.5% with ACHN renal; 33% in the assay with CAKI-1 renal; -42.3% (active) with A498 renal; -2.67% (active) with CCRF-CEM leukemia. In the assay on MOLT-4 leukemia, the growth is -25.1% (active).

As to `CC(C)(C)Nc1nc2c(OCCc3ccccc3)cccn2c1-c1cccc(Oc2ccccc2)c1`, the growth in the assay on HCT-15 colon was 6.6% (active); in the assay with SNB-75 CNS it was 43.5%; with SNB-19 CNS, 24.5%; in the assay with U251 CNS, 13.5%; in the assay with PC-3 prostate, 17.5%; in the assay with SK-MEL-5 melanoma it was -75% (active). For the same compound, the growth in the assay with UACC-62 melanoma is 15%; in the assay with LOX IMVI melanoma, 3.93% (active); with SK-MEL-28 melanoma, 34%; with SK-MEL-2 melanoma, -26.2% (active); with EKVX NSCLC, 13.5%; in the assay with SN12C renal, 12.3%. For the same compound, the growth in the assay with UO-31 renal was 5.5% (active); in the assay on TK-10 renal, 21.8%; in the assay on ACHN renal, 7.39% (active); in the assay with CAKI-1 renal, 8.12% (active); in the assay on A498 renal, 16.2%; in the assay on CCRF-CEM leukemia, 15%. Moreover, the growth in the assay with MOLT-4 leukemia is 5.42% (active).

`CCCc1[nH]c(-c2cc(N)ccc2Cl)c2c1C(=O)CCCC2`: the growth in the assay on HCT-15 colon is 90.6%; in the assay with SNB-75 CNS, 89.2%; in the assay with SNB-19 CNS, 100%; with U251 CNS, 102%; in the assay on PC-3 prostate, 85.6%; with SK-MEL-5 melanoma, 98.1%. Also, the growth was 82.1% in the assay with UACC-62 melanoma; 107% with LOX IMVI melanoma; 102% with SK-MEL-28 melanoma; 95.5% in the assay on SK-MEL-2 melanoma; 90.3% in the assay on EKVX NSCLC; 92.1% in the assay on SN12C renal. Moreover, the growth in the assay with UO-31 renal was 78.3%; with TK-10 renal it was 107%; with ACHN renal, 107%; in the assay with CAKI-1 renal, 76.3%; with A498 renal, 108%; in the assay with CCRF-CEM leukemia, 96.2%. The growth with MOLT-4 leukemia was 88.6%.

As for `NC1CC2(CCN(c3cnc(C(=O)Nc4cc(F)cc5cccnc45)cn3)CC2)C1`, the growth in the assay with HCT-15 colon is 3.7% (active); in the assay with SNB-75 CNS it was 74.2%; in the assay with SNB-19 CNS, 83.1%; in the assay on U251 CNS it was 57.1%; in the assay on PC-3 prostate it was 76.6%; with SK-MEL-5 melanoma, 95.3%. For the same compound, the growth with UACC-62 melanoma was 95.4%; in the assay on LOX IMVI melanoma, -17% (active); with SK-MEL-28 melanoma, 93.3%; in the assay on SK-MEL-2 melanoma it was 101%; in the assay on EKVX NSCLC it was 81.9%; in the assay on SN12C renal, 72.5%. Moreover, the growth in the assay on UO-31 renal was 76.1%; in the assay on TK-10 renal, 88%; with ACHN renal, 79%; in the assay with CAKI-1 renal it was 79.3%; in the assay on A498 renal, 74.3%; in the assay with CCRF-CEM leukemia, 34.7%. For the same compound, in the assay on MOLT-4 leukemia, the growth is 40.8%.

Take `O=C(CCCCCCNC(=O)C(O)(O)C(F)(F)F)Nc1ccc(Cl)cc1`: the growth in the assay with HCT-15 colon was 39.1%; with SNB-75 CNS it was 42.5%; in the assay on SNB-19 CNS, 31.7%; with U251 CNS, 13.9%; in the assay on PC-3 prostate it was 35.3%; in the assay with SK-MEL-5 melanoma, -28% (active). Moreover, the growth in the assay on UACC-62 melanoma is -18.8% (active); in the assay with LOX IMVI melanoma, 4.18% (active); in the assay with SK-MEL-28 melanoma, 27%; in the assay on SK-MEL-2 melanoma it was -13.7% (active); with SN12C renal, 29.8%; with UO-31 renal, 8.11% (active). For the same compound, the growth in the assay with TK-10 renal is 3.6% (active); with ACHN renal, 0.488% (active); in the assay on CAKI-1 renal, 3.96% (active); in the assay on A498 renal it was 9% (active); in the assay with MOLT-4 leukemia it was 15.8%.

For `COc1ccc2c(c1)c(-c1nc(N)nnc1-c1c[nH]c3ccccc13)cn2C`, the growth in the assay with HCT-15 colon is 22.9%; with SNB-75 CNS, -11.9% (active); in the assay with SNB-19 CNS it was 31.5%; with U251 CNS, 24.6%; in the assay with PC-3 prostate, 43.4%; in the assay on SK-MEL-5 melanoma it was 26%. Also, the growth is 26.1% in the assay on UACC-62 melanoma; 33.1% with LOX IMVI melanoma; 54.5% in the assay with SK-MEL-28 melanoma; 52.6% with SK-MEL-2 melanoma; 43.9% with EKVX NSCLC; 53.6% in the assay with SN12C renal. Besides, the growth in the assay with UO-31 renal was 50.9%; with TK-10 renal it was 92.8%; with ACHN renal, 44.7%; in the assay on CAKI-1 renal, 31.1%; in the assay on A498 renal it was 4.9% (active); in the assay with CCRF-CEM leukemia, 28.7%. Besides, in the assay on MOLT-4 leukemia, the growth was 25.5%.

For the origin of these results see PubChem BioAssay (NCI).
